Results filed as inconclusive are left out. Activity calls are given as the source filed them. The call rests on the fitted dose curve; in most records, active means well fitted inhibition curve with a large enough effect; inconclusive means small, poorly fitted or top-dose-only effect; inactive means no such curve, though single readings can be large or run the other way.
Target: Glutaminase kidney isoform, mitochondrial (Homo sapiens) (UniProt O94925)
Experiment: qHTS for Inhibitors of Glutaminase (GLS): LOPAC Validation (AID 624146); further: nearly all actives have a fitted effect of over 60% in size;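 on activity change, negative = inhibition: glutamate product detected by oxidase and peroxidase coupled Amplex red fluorescence gain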
Settings: glutaminase enzyme activity inhibition; series mostly up to 46.1 µM; activity change, negative = inhibition: at the top concentration
Source text: Glutaminase (GLS) catalyzes the hydrolysis of glutamine into glutamate and ammonia. It plays a critical role in glutaminolysis, which is an important energy source for proliferating cells. It was shown that c-Myc, an oncogenic transcription factor known to regulate microRNAs and to stimulate cell proliferation, increases glutamine metabolism by stimulating the expression of GLS via direct suppression of miR23a and miR23b.
GLS is also thought to play a pathogenic role on HAD using a human HIV-1 infected macrophage system. […] GLS inhibition limits glutamate release and provides neuroprotection against HIV-1 infected macrophages.
The overall goal of this project is to identify small molecule inhibitors of GLS through quantitative high throughput screening (qHTS) of the MLSMR. A validated potent and selective inhibitor can be used as a tool molecule to further study the pharmacology of its target as well as explore its potential therapeutic application in cancer and inflammatory neurological disorders, such as HIV1-associated dementia (HAD) and multiple sclerosis.
NIH Chemical Genomics Center [NCGC]
NIH Molecular Libraries Probe Centers Network [MLPCN]
Assay Submitter (PI): Barbara S. Slusher, Johns Hopkins University
Three 3 uL of hKGA is dispensed into black well 1536-well plates in 45 mM KH2PO4 (pH 8.2), 0.02% Tween-20. Then 23 nL of compounds are added through pin tool transfer. To this, 1 uL of 1mM L-Glutamine and 1 uL of a solution of L-Glutamateoxidase, HRP, Amplex red are added. Plate is centrifuged for 25 sec before an initial fluorescence read is obtained on the ViewLux, after 30 min of RT incubation, the final read is taken on the ViewLux.
On the % scale 0 is the no-effect control and ±100 the full control effect; potency means the concentration at half of the fitted maximal effect.

Chain of Glutaminase kidney isoform, mitochondrial (Homo sapiens) (O94925 whole entry, looked up, canonical isoform): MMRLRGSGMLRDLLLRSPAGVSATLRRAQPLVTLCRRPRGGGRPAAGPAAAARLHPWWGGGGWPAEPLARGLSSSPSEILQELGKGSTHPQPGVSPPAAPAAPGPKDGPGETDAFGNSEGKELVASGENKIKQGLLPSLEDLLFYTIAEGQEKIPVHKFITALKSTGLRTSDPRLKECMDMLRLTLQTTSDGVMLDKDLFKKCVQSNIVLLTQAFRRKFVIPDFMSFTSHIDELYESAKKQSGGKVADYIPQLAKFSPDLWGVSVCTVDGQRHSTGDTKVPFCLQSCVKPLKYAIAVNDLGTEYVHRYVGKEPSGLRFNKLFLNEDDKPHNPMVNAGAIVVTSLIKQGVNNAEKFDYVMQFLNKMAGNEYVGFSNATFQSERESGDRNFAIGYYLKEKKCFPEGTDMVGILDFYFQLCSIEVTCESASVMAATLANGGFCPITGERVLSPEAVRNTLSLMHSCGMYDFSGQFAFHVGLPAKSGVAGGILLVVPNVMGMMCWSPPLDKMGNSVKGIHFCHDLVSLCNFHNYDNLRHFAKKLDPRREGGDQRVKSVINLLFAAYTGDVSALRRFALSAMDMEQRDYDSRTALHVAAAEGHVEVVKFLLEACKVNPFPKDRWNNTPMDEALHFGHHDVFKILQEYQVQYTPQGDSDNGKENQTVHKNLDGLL

Row | SMILES | activity change, negative = inhibition | Potency
1 | COC(=O)C1=CO[C@@H](O)[C@@H]2C(CO)=CC[C@H]12 | -37.2% (inactive) | –
2 | Nc1ncnc2n[nH]c(Nc3ccc(F)cc3)c12 | – | 10 µM (active)
3 | C[N+](C)(C)CCO | -8.68% (inactive) | –
4 | COc1ccccc1N1CCN(CCN2C(=O)CC3(CCCC3)CC2=O)CC1 | -21.1% (inactive) | –
5 | COc1cccc2c1[C@@H]1CN(CCCCn3c(=O)[nH]c4c(sc5ncc(-c6ccccc6)nc54)c3=O)C[C@@H]1CO2 | -18.6% (inactive) | –
6 | Cn1cnc2c(NCc3ccccc3)nc(NCCO)nc21 | -17.6% (inactive) | –
7 | CCN(CC)CCNC(=O)c1ccc(NS(C)(=O)=O)cc1 | 151% (inactive) | –
8 | Cc1nn(-c2ccccc2)c(C)c1/C=N/N1CCN(Cc2ccccc2)CC1 | -5.32% (inactive) | –
9 | Clc1ccc2c(c1)N=C(N1CCNCC1)c1ccccc1N2 | -25.8% (inactive) | –
10 | O=[N+]([O-])c1ccc(-c2nc(-c3ccc(F)cc3)c(-c3ccncc3)[nH]2)cc1 | -21.1% (inactive) | –
11 | Brc1ccc([C@H]2CN3CCSC3=N2)cc1 | -10.9% (inactive) | –
12 | O=C1NC(=O)/C(=C/c2ccc3c(c2)OC(F)(F)O3)S1 | -4.47% (inactive) | –
13 | NC(N)=NCCCCN=C(N)N | -4.07% (inactive) | –

Source: PubChem BioAssay (NCATS)
